# In PubChem BioAssay AID1159580 (chemical genetic matrix, 2015):
# The campaign covered roughly 5,500 compounds. About 2,000 (36%) were called active. Roughly 18% stayed inconclusive and do not appear here. Some of the results follow. Unmarked numbers belong to inactive results. No stated cut-off is given here; in the data, active means normalized growth mostly below about 0.91 (no sharp cut-off); inconclusive means no clear call, values can overlap the other calls; inactive means mostly above about 0.92.
# Test: chemical genetic growth profiling, strain panel (AID 1159580);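 further: tested at 20 µM; growth read once vehicle control cultures reached saturation at 30 °C; 1 = growth at the plate median or of vehicle wells; lower values mean less growth of the strain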
# Settings: growth OD
structure (smiles),measurement,setting,value
COc1cc(OC)c2ccc(=O)oc2c1,normalized growth,"S. cerevisiae deletion strains, locus YJR075W, strain HOC1, hits give low values",1.01
same,normalized growth,"S. cerevisiae deletion strains, locus YKL009W, strain mrt4, hits give low values",0.966
same,normalized growth,"S. cerevisiae deletion strains, locus YKL068W, hits give low values",1.01
same,normalized growth,"S. cerevisiae deletion strains, locus YKL085W, strain MDH1 (second series), hits give low values",1.01
same,normalized growth,"S. cerevisiae deletion strains, locus YKL085W, strain MDH1, hits give low values",1.01
same,normalized growth,"S. cerevisiae deletion strains, locus YKL160W, strain elf1, hits give low values",0.977
same,normalized growth,"S. cerevisiae deletion strains, locus YKL190W, strain CNB1, hits give low values",1.01
same,normalized growth,"S. cerevisiae deletion strains, locus YKR001C, strain vps1, hits give low values",0.945
same,normalized growth,"S. cerevisiae deletion strains, locus YKR026C, strain gcn3, hits give low values",0.962
same,normalized growth,"S. cerevisiae deletion strains, locus YKR091W, strain srl3, hits give low values",0.99
same,normalized growth,"S. cerevisiae deletion strains, locus YLL001W, strain dnm1, hits give low values",0.94
same,normalized growth,"S. cerevisiae deletion strains, locus YLL026W, hits give low values",0.973
same,normalized growth,"S. cerevisiae deletion strains, locus YLL041C, strain sdh2, hits give low values",0.979
same,normalized growth,"S. cerevisiae deletion strains, locus YLR027C, strain aat2, hits give low values",0.977
same,normalized growth,"S. cerevisiae deletion strains, locus YLR039C, strain RIC1, hits give low values",0.974
same,normalized growth,"S. cerevisiae deletion strains, locus YLR058C, strain SHM2, hits give low values",1.01
same,normalized growth,"S. cerevisiae deletion strains, locus YLR102C, strain apc9, hits give low values",1.01
same,normalized growth,"S. cerevisiae deletion strains, locus YLR113W, strain HOG1, hits give low values",1.02
same,normalized growth,"S. cerevisiae deletion strains, locus YLR221C, strain rsa3, hits give low values",0.97
same,normalized growth,"S. cerevisiae deletion strains, locus YLR258W, strain gsy2, hits give low values",0.952
same,normalized growth,"S. cerevisiae deletion strains, locus YLR262C, strain YPT6 (second series), hits give low values",0.97
same,normalized growth,"S. cerevisiae deletion strains, locus YLR262C, strain YPT6, hits give low values",0.992
same,normalized growth,"S. cerevisiae deletion strains, locus YLR268W, strain sec22, hits give low values",1.01
same,normalized growth,"S. cerevisiae deletion strains, locus YLR320W, strain mms22, hits give low values",0.897
same,normalized growth,"S. cerevisiae deletion strains, locus YLR330W, strain CHS5, hits give low values",1
same,normalized growth,"S. cerevisiae deletion strains, locus YLR342W, strain FKS1 (second series), hits give low values",1.03
same,normalized growth,"S. cerevisiae deletion strains, locus YLR342W, strain FKS1, hits give low values",0.976
same,normalized growth,"S. cerevisiae deletion strains, locus YLR357W, strain rsc2, hits give low values",1.05
same,normalized growth,"S. cerevisiae deletion strains, locus YLR370C, strain arc18, hits give low values",0.981
same,normalized growth,"S. cerevisiae deletion strains, locus YLR371W, strain rom2, hits give low values",1.01
same,normalized growth,"S. cerevisiae deletion strains, locus YLR384C, strain iki3, hits give low values",0.975
same,normalized growth,"S. cerevisiae deletion strains, locus YLR418C, strain cdc73, hits give low values",1.01
same,normalized growth,"S. cerevisiae deletion strains, locus YML016C, strain PPZ1, hits give low values",1
same,normalized growth,"S. cerevisiae deletion strains, locus YML032C, strain rad52, hits give low values",0.982
same,normalized growth,"S. cerevisiae deletion strains, locus YML120C, strain ndi1, hits give low values",0.954
same,normalized growth,"S. cerevisiae deletion strains, locus YML124C, strain tub3, hits give low values",1.01
same,normalized growth,"S. cerevisiae deletion strains, locus YMR058W, strain fet3, hits give low values",0.957
same,normalized growth,"S. cerevisiae deletion strains, locus YMR078C, strain ctf18, hits give low values",0.996
same,normalized growth,"S. cerevisiae deletion strains, locus YMR125W, strain sto1, hits give low values",0.993
same,normalized growth,"S. cerevisiae deletion strains, locus YMR129W, hits give low values",0.988
same,normalized growth,"S. cerevisiae deletion strains, locus YMR205C, strain PFK2, hits give low values",0.97
same,normalized growth,"S. cerevisiae deletion strains, locus YMR223W, strain ubp8, hits give low values",0.976
same,normalized growth,"S. cerevisiae deletion strains, locus YMR231W, strain pep5, hits give low values",0.965
same,normalized growth,"S. cerevisiae deletion strains, locus YMR263W, strain SAP30, hits give low values",0.992
same,normalized growth,"S. cerevisiae deletion strains, locus YMR307W, strain GAS1, hits give low values",1.02
same,normalized growth,"S. cerevisiae deletion strains, locus YNL067W, strain RPL9B, hits give low values",0.989
same,normalized growth,"S. cerevisiae deletion strains, locus YNL071W, strain lat1, hits give low values",0.953
same,normalized growth,"S. cerevisiae deletion strains, locus YNL128W, strain TEP1, hits give low values",1.01
same,normalized growth,"S. cerevisiae deletion strains, locus YNL153C, strain GIM3, hits give low values",1.01
same,normalized growth,"S. cerevisiae deletion strains, locus YNL183C, strain NPR1, hits give low values",0.946
same,normalized growth,"S. cerevisiae deletion strains, locus YNL209W, strain ssb2, hits give low values",0.98
same,normalized growth,"S. cerevisiae deletion strains, locus YNL233W, strain BNI4, hits give low values",1
same,normalized growth,"S. cerevisiae deletion strains, locus YNL248C, strain rpa49, hits give low values",0.872 (active)
same,normalized growth,"S. cerevisiae deletion strains, locus YNL250W, strain rad50, hits give low values",0.992
same,normalized growth,"S. cerevisiae deletion strains, locus YNL271C, strain bni1, hits give low values",0.99
same,normalized growth,"S. cerevisiae deletion strains, locus YNL298W, strain CLA4, hits give low values",0.973
same,normalized growth,"S. cerevisiae deletion strains, locus YNL307C, strain MCK1, hits give low values",0.988
same,normalized growth,"S. cerevisiae deletion strains, locus YNL322C, strain KRE1 (second series), hits give low values",0.992
same,normalized growth,"S. cerevisiae deletion strains, locus YNL322C, strain KRE1, hits give low values",1
same,normalized growth,"S. cerevisiae deletion strains, locus YNR049C, strain mso1, hits give low values",0.982
same,normalized growth,"S. cerevisiae deletion strains, locus YNR052C, strain pop2, hits give low values",0.989
same,normalized growth,"S. cerevisiae deletion strains, locus YOL006C, strain TOP1, hits give low values",0.921
same,normalized growth,"S. cerevisiae deletion strains, locus YOL012C, strain htz1",1.64
same,normalized growth,"S. cerevisiae deletion strains, locus YOL147C, strain pex11, hits give low values",1
same,normalized growth,"S. cerevisiae deletion strains, locus YOR001W, strain rrp6, hits give low values",0.963
same,normalized growth,"S. cerevisiae deletion strains, locus YOR061W, strain CKA2, hits give low values",1
same,normalized growth,"S. cerevisiae deletion strains, locus YOR069W, strain VPS5, hits give low values",1.01
same,normalized growth,"S. cerevisiae deletion strains, locus YOR070C, strain gyp1, hits give low values",0.964
same,normalized growth,"S. cerevisiae deletion strains, locus YOR080W, strain dia2, hits give low values",0.969
same,normalized growth,"S. cerevisiae deletion strains, locus YOR083W, strain WHI5, hits give low values",0.968
same,normalized growth,"S. cerevisiae deletion strains, locus YOR106W, strain vam3, hits give low values",0.95
same,normalized growth,"S. cerevisiae deletion strains, locus YOR136W, strain idh2, hits give low values",1.01
same,normalized growth,"S. cerevisiae deletion strains, locus YOR144C, strain elg1, hits give low values",1.01
same,normalized growth,"S. cerevisiae deletion strains, locus YOR184W, strain ser1, hits give low values",0.949
same,normalized growth,"S. cerevisiae deletion strains, locus YOR231W, strain MKK1, hits give low values",0.991
same,normalized growth,"S. cerevisiae deletion strains, locus YOR265W, strain rbl2, hits give low values",0.977
same,normalized growth,"S. cerevisiae deletion strains, locus YOR270C, strain vph1, hits give low values",0.814
same,normalized growth,"S. cerevisiae deletion strains, locus YOR290C, strain snf2, hits give low values",0.936
same,normalized growth,"S. cerevisiae deletion strains, locus YOR316C, strain cot1, hits give low values",0.998
same,normalized growth,"S. cerevisiae deletion strains, locus YPL051W, strain arl3, hits give low values",0.968
same,normalized growth,"S. cerevisiae deletion strains, locus YPL055C, strain LGE1, hits give low values",0.971
same,normalized growth,"S. cerevisiae deletion strains, locus YPL078C, strain atp4, hits give low values",0.957
same,normalized growth,"S. cerevisiae deletion strains, locus YPL106C, strain sse1, hits give low values",0.926
same,normalized growth,"S. cerevisiae deletion strains, locus YPL240C, strain hsp82, hits give low values",0.985
same,normalized growth,"S. cerevisiae deletion strains, locus YPL241C, strain CIN2, hits give low values",1
same,normalized growth,"S. cerevisiae deletion strains, locus YPL256C, strain CLN2, hits give low values",1.05
same,normalized growth,"S. cerevisiae deletion strains, locus YPR119W, strain clb2, hits give low values",1
same,normalized growth,"S. cerevisiae deletion strains, locus YPR141C, strain kar3, hits give low values",1
same,normalized growth,"S. cerevisiae deletion strains, locus YPR163C, strain tif3, hits give low values",1.01
same,normalized growth,"S. cerevisiae deletion strains, locus YPR167C, strain met16, hits give low values",0.995
same,normalized growth,"S. cerevisiae deletion strains, strain wtn01, hits give low values",1
same,normalized growth,"S. cerevisiae strains, strain wild type, hits give low values",1.01
